Shown are actives, neighbours in structure and some others; about 19% of the full set was active somewhere.
HT1080 IDH1KD tx = qHTS for induction of synthetic lethality in tumor cells producing 2HG: qHTS for the HT-1080-IDH1KD cell line. actives 2% (n = 360,000). Potency, µM (series often up to 46.1 µM), for the others: at the highest dose activity, negative = toxicity, actives largely listed as cytotoxic. HT-1080 IDH1 knockdown viability, ATP luminescence, 48 h;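 further: potency means the concentration at half of the fitted maximal effect; 0% = DMSO wells and -100% = cell-free medium wells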
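Using the IDH1-knockdown HT-1080 line run in the same batch and compound series as the NT line, viability after 48 h at 37 °C was determined by CellTiter-Glo luminescence and expressed as % activity.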
DT40 TDP1 CPT = qHTS for Inhibitors of human tyrosyl-DNA phosphodiesterase 1 (TDP1): qHTS in cells in presence of CPT; chicken DT40 Tdp1-/-;hTDP1 cells + 20 nM CPT, ATP luminescence, 48 h; Potency, µM (top dose mostly 46.2 µM), without a hit: at the top dose activity change, negative = growth inhibition, usual class: inhibitors; actives 12% (n = 420,000); further: potency means the concentration at half of the fitted maximal effect; nearly all actives have a fitted effect of over 55% in size
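Cell growth measured by CellTiter-Glo luminescence after a minimum 48 h, 37 C compound exposure with 20 nM CPT in Tdp1-knockout DT40 cells stably expressing hTDP1, seeded 400/well; qHTS titration format.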
DT40 TDP1 no CPT = qHTS for Inhibitors of human tyrosyl-DNA phosphodiesterase 1 (TDP1): qHTS in cells in absence of CPT; actives 15% (n = 420,000); AID 686978, 2013; Potency, µM (titrated, usually from 46.2 µM), for the others: at the highest dose activity change, negative = growth inhibition, usual class: inhibitors; DT40 Tdp1-/- hTDP1 cells, no CPT, ATP luminescence, 48 h; further: potency means the concentration at half of the fitted maximal effect; nearly all actives have a fitted effect of over 55% in size
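DT40 Tdp1-/-;hTDP1 cells, no CPT (DMSO vehicle only), 400 cells/well; compounds pin-transferred; ≥48 hr, 37 °C; CellTiter-Glo 30 min RT dark, luminescence read.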
IL1B secr inh = qHTS for Inhibitors of Inflammasome Signaling: IL-1-beta AlphaLISA Primary Screen. actives 4.7% (n = 360,000). THP-1 LPS/ATP IL-1B secretion, AlphaLISA, 16 h; hits give low values. activity change, % at 57.5 µM; in the data active means activity change below about -50%; inconclusive means mostly about -30% to -49%
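Secreted IL-1B measured by AlphaLISA bead assay after 16 h compound exposure of THP-1 cells; compounds (final up to 57.5 uM) added 1 h before LPS (250 ng/mL) and ATP (1.25 mM) stimulation; lower signal means less secretion.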
HT1080NT lethal = qHTS for induction of synthetic lethality in tumor cells producing 2HG: qHTS for the HT-1080-NT fibrosarcoma cell line. HT-1080-NT fibrosarcoma viability, CellTiter-Glo ATP luminescence, 48 h. Potency, µM (series often up to 46.1 µM), for the others: at the highest dose activity, negative = less viability, usual class: cytotoxic. actives 1.6% (n = 360,000). AID 686970, 2013;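 further: NT is the 2HG producing partner of a matched IDH1 knockdown line; potency means the concentration at half of the fitted maximal effect; 0% = DMSO-treated cells and -100% = media-only wells without cells; nearly all actives have a fitted effect of over 55% in size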
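A 48-hour cytotoxicity screen used HT-1080-NT cells plated 2 hours before compound delivery. ATP-based CellTiter-Glo luminescence measured viability, normalized to DMSO and no-cell controls.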
The depositor's hits bear a star; u = inconclusive; x = not tested or not shown; [ ] = another dose, or the depositor's remark. Unless noted, the call rests on the fitted dose curve; in most records, active means well fitted curve in the direction sought with a large enough effect; inconclusive means small, poorly fitted or top-dose-only effect, or another doubt; inactive means no such curve, though single readings can be large; an effect the other way counts as inactive or inconclusive. Unless noted, on the % scale 0 is the no-effect control and ±100 the full control effect.

SMILES | HT1080 IDH1KD tx | DT40 TDP1 CPT | DT40 TDP1 no CPT | IL1B secr inh | HT1080NT lethal
CCCCCCN1C[C@@H](n2cc(COC(=O)c3ccccc3)nn2)[C@H](O)C[C@@H]1c1ccc(OC)cc1 | u | u | u | -5 | u
FC(F)(F)c1cc(-c2ccccc2)nc2cc(-c3ccccc3)nn12 | x | -20% | -23% | x | x
Cc1sc2nc(CSCC(=O)Nc3c(F)cccc3F)[nH]c(=O)c2c1C | 7% | 12µM* | 10µM* | 17 | 2%
COC(=O)c1cc(C#N)c(N2CC(C)OC(C)C2)nc1C (centres undefined) | 12% | -6% | -10% | -1 | -4%
O=C1c2ccccc2C(Nc2ccc(S(=O)(=O)N3CCCCCC3)cc2)N1Cc1ccco1 (centres undefined) | -11% | 21µM* | 16µM* | -4 | 1%
COc1ccc(CCN2C(=O)c3cccnc3C2=O)cc1OC | 11% | 0% | 6% | -2 | 9%
COc1cc(/C=C/C(C)=O)cc(OC)c1OC | 0% | -30% | u | u | -8%
COC(=O)c1cnc(Oc2ccc(NC(=O)NC(=O)c3c(OC)cccc3OC)cc2)cc1C(F)(F)F | 1.3µM* | 1.2µM* | 1.3µM* | 47 | u
COC(=O)c1sccc1S(=O)(=O)N(CC(=O)Nc1ccc(C)cc1)c1ccccc1 | x | u | 21µM* | x | x
Cc1cccc(C(=O)N[C@H](C(=O)OCC(=O)NC2CCS(=O)(=O)C2)C(C)C)c1 (some centres undefined) | 0% | 2% | -18% | 19 | 16%
CCOC(=O)C1=C(COC(=O)CCS(=O)(=O)c2ccc(C)cc2)NC(=O)NC1C (centres undefined) | -35% | u | -24% | -80* | 3%
CCN(CC)c1ccc(CN(C(=O)Cc2coc3ccc(C)cc23)C2CCS(=O)(=O)C2)cc1 (centres undefined) | x | u | 23µM* | x | x
CC(=O)/C(C#N)=C1\NC(=O)C(Cc2ccc(C)c(C)c2)S1 (centres undefined) | u | 0.58µM* | 0.073µM* | 59 | -18%
C=CCCc1ccc(C#N)c(SCc2c(C(=O)OCC)c3cc(OC(C)=O)c(Br)cc3n2C)n1 | -13% | 21µM* | 29µM* | 12 | u
CC(C)(C)c1ccc(Oc2ccc(NC(=O)CCC(=O)OCC(=O)c3ccccc3)cc2)cc1 | x | 15µM* | 13µM* | x | x
CC(=O)Nc1cccc(-c2cc(N3CCN(CCO)CC3)n3nccc3n2)c1 | 8% | -11% | -2% | 2 | 2%
CCOc1cc(N2C(=O)CC3CS(=O)(=O)CC32)c(OCC)cc1NC(=O)c1ccccc1 (centres undefined) | u | u | 21µM* | 21 | 0%
CC(C)(C)OC(=O)NCCCCCc1nnc(SCc2ccccc2F)o1 | -11% | u | u | -51* | -20%
C=CCC(NC(=O)N(C)C)(C(C)=O)C(=O)OC (centres undefined) | -9% | 23% | 8% | 7 | 10%
Cc1ccccc1OCCN(C#N)c1nc(N(C)C)nc(N(C)C)n1 | -15% | u | 16µM* | -19 | 0%
Cc1nnsc1C(=O)NNC(=O)c1cccc2ccccc12 | 20% | -7% | -7% | -13 | 10%
Cc1cccc(COCC(CC(C)C)N2CCN(C(=O)c3ccc(C(F)(F)F)cc3)CCC2=O)c1 (centres undefined) | -5% | 23µM* | u | -54* | 0%
O=C1NC[C@@H](CCCCN2CCN(CC3CCCCC3)C(=O)C2=O)N(CCC2CCCCC2)C1=O | 13% | -1% | -17% | 2 | 18%
CCS(=O)(=O)Nc1cccc(C2=NN(S(=O)(=O)CC)C(c3cccs3)C2)c1 (centres undefined) | -1% | -10% | -15% | -2 | -3%
Cc1cc(NC(=O)/C(C#N)=C/c2ccc(-c3cccc(C(F)(F)F)c3)o2)n(-c2ccccc2)n1 | 2% | -26% | u | 0 | 1%
SMILES | HT1080 IDH1KD tx | DT40 TDP1 CPT | DT40 TDP1 no CPT | IL1B secr inh | HT1080NT lethal
Cc1cc(/C=C(\C#N)C(=O)O)c(C)n1C1CC1 | -1% | -11% | -16% | -5 | 10%
Cc1ccccc1-n1c2nc(=O)n(C)c(=O)c-2cc2ccccc21 | -3% | -12% | -21% | x | -2%
COc1ccc2nc(N3CCOCC3)cc(C)c2c1 | -1% | 4% | 5% | -12 | 25%
CCCN(CCC)C(=O)Cn1c(=O)c2sccc2n2c(=S)sc(-c3ccccc3)c12 | 3% | -16% | -12% | 23 | 5%
COCC(C)NCc1cc2ccc(OC)cc2nc1N1CCN(c2ccc(F)cc2)CC1 (centres undefined) | x | -6%[9.04 µM] | 13µM* | x | x
O=C(CCN1C(=O)/C(=C/c2ccccc2)SC1=S)N[C@@H](CO)Cc1ccccc1 | -13% | 18µM* | 10µM* | -61* | 2%
O=C(NC(=S)NCCC1=CCCCC1)c1ccc(Br)o1 | 6% | u | -26% | -7 | 2%
COc1ccc(-c2noc(CN(C)C(=O)c3ccc4c(c3)OCO4)n2)cc1OC | 3% | 6% | 9% | 27 | -5%
CC(=O)N1CCC(O)(c2cccc(C(F)(F)F)c2)CC1 | -2% | -14% | -6% | 0 | -2%
O=C(CN(Cc1ccccc1)S(=O)(=O)c1ccc2c(c1)OCCO2)N/N=C/c1cccc(Br)c1 | -15% | u | u | -13 | -8%
Cc1ccc(-c2nn(-c3ccccc3)cc2NC(=O)c2ccccc2)cc1 | -2% | 21µM* | 21µM* | u | -9%
CCCCn1c(-c2ccco2)nc2ccccc2c1=O | 0% | u | 16µM* | 10 | -5%
COc1ccccc1N1CCN(CCCNC(=O)Cn2ncc3c([nH]c4ccccc43)c2=O)CC1 | -2% | u | 21µM* | -27 | -3%
C[C@@H]1CC[C@@]2(OC1)O[C@H]1C[C@H]3[C@@H]4CC[C@H]5C[C@@H](O)CC[C@]5(C)[C@H]4CC(=O)[C@]3(C)[C@H]1[C@@H]2C | x | 17%[21.1 µM] | -10%[21.1 µM] | x | x
O=C(Cc1ccc(Br)cc1)NC1CCCc2ccccc21 (centres undefined) | -24% | u | u | 8 | -5%
CCCCN(C)C(=O)c1cc2cc3ccc(OC)cc3nc2s1 | u | u | u | -27 | -27%
Cc1sc2ncnc(N3CCN(Cc4ccccc4)CC3)c2c1-c1ccc(F)cc1 | 5% | u | u | -55* | 4%
CCOC(=O)c1c(C)oc2nc(C)nc(N3CCN(c4cc(Cl)ccc4C)CC3)c12 | x | 4.6µM* | 21µM* | x | x
CC(O)(c1cccc(F)c1)c1nc(/C=C/c2ccccc2)cs1 (centres undefined) | u | 18µM* | u | -4 | -73%
CC(=O)/C(=N\Nc1ccccc1Cl)Sc1cccc2cccnc12 | u | u | -92% | -16 | 21µM*

Screening data deposited in PubChem by National Center for Advancing Translational Sciences (NCATS).
